DAX1 inh-1 = NR0B1 (DAX1) inhibition. P51843. HEK293 Gal4-DAX1 luciferase reporter, luminescence. inhibition, % at 6.75 µM. 340,000 compounds, 0.99% hits. AID 504766;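 active means inhibition above the mean over all tested compounds plus 3 SD, cut at about 4.2% in these data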;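 further: 0% = DAX1-transfected cells with DMSO and 100% = empty-vector control cells with DMSO; inhibition shows as a rise in luminescence from relieved DAX1 repression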
AHR act = activators of human aryl hydrocarbon receptor | AHR-responsive luciferase reporter cells, luminescence | activation, % at 5 µM | 320,000 compounds, 2.5% hits; in the data active means activation above about 47%;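 further: 0% = vehicle wells and 100% = reference agonist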
ssDAF-12 act = activates DAF-12 receptor from parasite S. stercoralis; 370,000 compounds, 1% hits; activation, % at 6.8 µM; HEK293 ssDAF-12/GRIP1 lit1-tk-luc reporter, luminescence; % of 3 µM dafachronic acid response;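 active means activation above the mean over all tested compounds plus 3 SD, cut at about 0.9% in these data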;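 further: 0% = DMSO-only wells and 100% = 3 µM delta7-dafachronic acid wells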
hgDAF12 agonist = activates the H. glycines DAF-12 receptor ligand-binding domain | HEK293 GAL4-hgDAF12 UAS-luciferase reporter, agonist luminescence; normalized to butyrate control | activation, % at 6.8 µM | 370,000 compounds, 1.8% hits | AID 687014;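 active means activation above a cutoff set at the mean of all screened compounds plus 3 SD, cut at about 10% in these data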;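 further: 0% = DMSO wells and 100% = sodium butyrate wells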
hcDAF12 agonist = H. contortus DAF-12 activation, primary screen. HEK293 hcDAF-12 lit1-tk-luc reporter, luminescence; 0% DMSO, 100% Δ7-dafachronic acid. activation, % at 6.8 µM. 370,000 compounds, 1.4% hits. AID 652067;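 active means activation above the mean of all tested compounds plus 3 SD, cut at about 5.5% in these data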;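 further: 100% = response to 3 µM Δ7-dafachronic acid high control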
DAX1 inh-2 = blocks DAX1 repression of SF-1 activated StAR promoter. HEK293T StAR-luciferase reporter, SF-1/DAX-1 repression relief. 370,000 compounds, 1.1% hits. AID 652010. inhibition, % at 6.8 µM;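 active means inhibition above the mean over all tested compounds plus 3 SD, cut at about 3.6% in these data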;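 further: 0% = DAX-1 cells with DMSO and 100% = cells lacking DAX-1 with DMSO; higher inhibition means more luminescence from relief of DAX-1 repression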
The depositor's hits bear a star; · = not tested or not shown. In the library only some 5.7% were active in any assay of this set; here they are far more common.

SMILES | DAX1 inh-1 | AHR act | ssDAF-12 act | hgDAF12 agonist | hcDAF12 agonist | DAX1 inh-2
Cn1c(N)c(C(C[N+](=O)[O-])c2c(F)cccc2Cl)c(=O)n(C)c1=O (stereo not drawn) | -1.1 | 1.3 | -1.2 | -5.1 | 0.1 | -0.6
O=C(O)CSCc1nc2scc(-c3ccccc3)c2c(=O)[nH]1 | 5.8* | 3.2 | -1.4 | 2.8 | -1.1 | 0.0
COc1ccc(C(=O)Oc2ccc(/C=N/Nc3ccc(Cl)c(C(=O)O)c3)cc2OC)cc1 | -0.3 | 1.6 | -0.1 | 0.4 | -1.3 | 0.6
COc1cccc(CO[C@H]2C=C[C@@H](c3ccccc3)O[C@@H]2CO)c1 | · | · | -0.8 | 2.0 | -1.5 | 0.3
N#CC1=C(N)SC(N)=C(C#N)C1CCc1ccccc1 | 0.4 | 86.0* | -1.0 | 0.0 | 0.4 | -0.5
O=Cc1cn(-c2ccccc2)nc1-c1ccncc1 | -0.4 | 60.4* | -1.7 | 1.8 | -2.3 | -0.5
COC1OC2COC(c3ccccc3)OC2C2OC12 (stereo not drawn) | -0.2 | · | -1.2 | 0.4 | -2.2 | 0.3
CCCCn1c(O)c2n(c1=O)Cc1ccccc1N=C2c1ccc(OC)cc1 | · | · | 0.3 | 3.7 | 5.6* | -1.5
O=C(NC1=NCCS1)c1ccc(Cl)cc1 | 1.0 | 0.9 | -0.2 | 8.8 | 5.7* | 1.8
C/C(=N\NC(=O)c1ccccc1N)c1ccc(NC(=O)Cc2ccccc2)cc1 | 6.9* | · | 0.7 | 8.3 | 3.3 | 1.8
COc1ccc(C(=O)N/C(=C\c2ccccc2)C(=O)N2CCOCC2)cc1 | -0.2 | 1.7 | -0.9 | -3.3 | 2.0 | -0.9
O=c1[nH]nc(SCc2nc3ccccc3s2)n1C1CC1 | 1.7 | 24.1 | 0.1 | 6.4 | 4.6 | 1.9
Cn1c(NC(=O)c2ccco2)c(-c2ccccc2)c(=O)c2ccccc21 | 4.2* | 0.7 | -0.5 | 0.1 | 1.4 | -0.2
CC1(C)CC(=O)c2cc(OCC(=O)O)ccc2O1 | -0.1 | -1.3 | -2.1 | 0.3 | -0.4 | -0.4
CCCCc1nc2c(C)c(N)cnc2n1Cc1cccc([N+](=O)[O-])c1 | -0.7 | 1.3 | -0.5 | 0.9 | -0.4 | 0.0
Cc1ccc(CNC(=O)C(OC(=O)c2cccs2)C(C)C)cc1 (stereo not drawn) | 4.6* | -0.6 | -0.7 | 1.4 | -1.5 | -0.1
Cc1cc(Br)c2nc(-c3ccc(F)cc3)c(Cc3cccc(Cl)c3)n2c1 | · | · | 1.3* | 2.0 | 2.8 | 0.0
O=C(c1ccco1)n1c(=S)nc2ccccn21 | 2.0 | 12.5 | 0.4 | 11.6* | 3.2 | 1.2
CN(C)S(=O)(=O)c1cccc(C(=O)Nc2ccccc2C(=O)NC2CC2)c1 | -0.2 | 2.5 | -1.2 | -2.0 | -2.4 | -1.0
O=C(Cc1ccccc1[N+](=O)[O-])NCCc1ccc(F)cc1 | 0.8 | 20.7 | 5.1* | -0.4 | 0.9 | -0.3
Cc1ccc(-c2nnc(Nc3ccc4c(c3)OCO4)c3ccccc23)cc1S(N)(=O)=O | -0.9 | 36.5 | -1.7 | -2.3 | -3.5 | -1.0
O=C(O)c1cccc(-c2csc(C(O)c3ccc(F)cc3)n2)c1 (stereo not drawn) | · | · | -0.1 | 6.2 | 1.6 | 4.2*
CNC(=O)NC(=O)COC(=O)CCCOc1ccc(OC)cc1 | 5.6* | 0.6 | -0.6 | -0.2 | -1.3 | 0.2
O=C1CC(c2ccccc2)=NO1 | 1.0 | · | -1.5 | -1.2 | 0.5 | 0.1
CN(C)c1ccc(C(C[N+](=O)[O-])c2c(N)n(C)c(=O)n(C)c2=O)c(F)c1C#N (stereo not drawn) | 0.6 | 62.6* | -0.6 | 2.3 | 1.3 | -0.8
SMILES | DAX1 inh-1 | AHR act | ssDAF-12 act | hgDAF12 agonist | hcDAF12 agonist | DAX1 inh-2
Cc1nn(-c2ccccc2)c2c1C(c1ccc(F)cc1F)C(C#N)=C(N)O2 (stereo not drawn) | 0.0 | 9.4 | -1.1 | -1.6 | -0.1 | -0.5
COc1ccccc1NC(=O)CCSc1nnc(-c2ccncc2)o1 | 0.7 | 1.5 | -0.4 | 2.0 | 0.1 | 0.9
COC(=O)[C@H](CC(C)C)N1Cc2cc(OC)cc(OC)c2-c2ccccc2S1(=O)=O | -0.1 | · | -0.9 | 1.1 | -1.3 | -0.1
CN(C(=O)c1cc(-c2ccc3c(c2)OCO3)on1)c1ccccc1 | 3.0 | 3.5 | 0.0 | 11.1* | 2.6 | 0.6
c1ccc(-c2cc(-c3ccccc3)n3ncnc3n2)cc1 | -0.9 | 28.9 | -1.4 | 2.9 | -1.1 | -1.4
O=C(N/N=C/c1ccc(O)c(O)c1)N/N=C/c1ccc(O)c(O)c1 | 1.4 | · | -0.5 | 9.2 | 7.3* | 1.3
